Assay results taken from PubChem BioAssay (NCI).
About 83,000 compounds went through this panel and 20% of them were active in at least one assay; those are over-represented in the sample as a whole.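 For each line, cells grew in 96-well plates with the test compound present at a single concentration for 48 hours.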 Unmarked numbers belong to inactive results. Calls of active or inactive are those of the source. The calls were made as follows: active = growth percent below 10; inactive = the rest.

Each molecule was assayed on MDA-MB-231 breast (assay: NCI-60 one-dose screen, 48 h (100 = growth as untreated, 0 = no growth, -100 = all killed)). Conditions: 10 µM unless noted.

| SMILES | growth |
| --- | --- |
| CCn1c(Cc2ccccc2Nc2c(Cl)cccc2Cl)nnc1SCC(=O)Nc1cccc(OC)c1 | 61.6% |
| COc1ccc2nc(C)cc(Sc3nc4ccccc4s3)c2c1 | 27.9% |
| COc1cnc2c(c1)C(=O)c1c-2n(CCCN2CCN(C)CC2)c(=O)c2cc(Cl)ccc12 | 48.6% |
| c1cn2cc(-c3ccc4ncn(C5CCCCC5)c4c3)nc(-c3ccc4c(c3)ncn4C3CCCCC3)c2n1 | -68.7% (active) |
| CN1C(=O)N(C)C2C1NN=c1s/c(=C\c3ccc(C(F)(F)F)cc3)c(=O)n12 (stereo not given) | 60.4% |
| CN1C(=O)N(C)C2C1NN=c1s/c(=C\c3ccsc3)c(=O)n12 (stereo not given) | 66.8% |
| C/C(=N\Nc1ccc([N+](=O)[O-])cn1)c1ccc(N)cc1 | 88.9% |
| COc1ccccc1/C=N\Nc1ccc([N+](=O)[O-])cn1 | 103% |
| CCCCCCCCCCCCCCCCCC(=O)[O][Sn]([CH2]CCC)([CH2]CCC)[CH2]CCC | -57.8% (active) |
| C[C@H](NC(=O)c1snnc1C1CC1)c1c(F)cccc1Cl | 105% |
| CC(C)c1cccc(C#N)c1 | 102% |
| CN1C(=O)N(C)C2C1NN=c1s/c(=C\c3ccc(Br)cc3)c(=O)n12 (stereo not given) | 66.1% |
| O=C1SCN(Cc2ccccc2)CN1Cc1ccccc1 | 86.9% |
| C[N+](C)(C)CC(=O)N/N=C\c1ccco1 | 118% |
| COc1cc(C2CC(c3ccc(Cl)cc3)=NN2C(C)=O)ccc1Oc1nc2c(c(=O)n(C)c(=O)n2C)n1C (stereo not given) | 85.8% |
